ALR H2O2 inh: blocks human ALR sulfhydryl oxidase activity; P55789; purified ALR, DTT oxidation, H2O2 HRP-luminol luminescence; inhibition, % (test concentration not listed); hit rate 3.8% among 290,000; AID 485317;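 active = mean replicate inhibition above about 79%, with every replicate also reaching it, limit read from the data; inconclusive = only one of the two criteria met; inactive = mean below limit and not every replicate reaching it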
Target sequence (P55789 whole entry, looked up): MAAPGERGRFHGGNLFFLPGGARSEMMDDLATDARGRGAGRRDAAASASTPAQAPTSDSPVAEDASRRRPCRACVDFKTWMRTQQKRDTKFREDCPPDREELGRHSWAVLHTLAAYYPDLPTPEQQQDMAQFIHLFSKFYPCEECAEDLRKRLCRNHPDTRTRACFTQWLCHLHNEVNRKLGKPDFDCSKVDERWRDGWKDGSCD
CSC inhib: blocks cancer stem cells; cancer stem cell-like cells viability, luminescence; inhibition, % at 7.5 µM; hit rate 1.1% among 300,000; AID 2717; in the data active = inhibition above about 75%; inconclusive = no clear call, values can overlap the other calls; tested in HMLE shEcad cells
PP1 counter: counter-screen for PP5 inhibitors: inhibitors of human PP1-alpha; P62136; purified PP1alpha, OMFP fluorescence; inhibition, % at 6.7 µM; hit rate 0.9% among 320,000;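 active = inhibition above the mean inhibition of all tested compounds plus 3 SD, computed separately for each screening campaign, cut at about 15% in these data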
Target sequence (P62136 whole entry, looked up): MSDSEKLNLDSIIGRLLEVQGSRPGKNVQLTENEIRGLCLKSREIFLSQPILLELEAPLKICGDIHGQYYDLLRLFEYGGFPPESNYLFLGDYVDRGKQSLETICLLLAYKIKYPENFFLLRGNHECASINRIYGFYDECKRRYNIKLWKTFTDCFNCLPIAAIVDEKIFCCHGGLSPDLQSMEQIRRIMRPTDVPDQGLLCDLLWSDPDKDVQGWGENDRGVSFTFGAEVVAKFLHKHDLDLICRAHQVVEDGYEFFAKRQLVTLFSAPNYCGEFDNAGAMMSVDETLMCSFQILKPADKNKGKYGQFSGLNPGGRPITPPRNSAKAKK
PP5 primary: PP5 (human) phosphatase inhibition; purified PP5c, OMFP substrate fluorescence; inhibition, % at 6.7 µM; hit rate 0.18% among 320,000;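 active = inhibition above the campaign's mean inhibition across all tested compounds plus 3 SD, cut at about 9.5% in these data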;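 note: 0% = DMSO only and 100% = 100 µM cantharidin control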
Calb FLC: affects C. albicans growth with fluconazole | hit rate 0.57% among 300,000 | C. albicans CaCi-2 (fluconazole-resistant clinical isolate) + fluconazole, Alamar Blue growth, 48 h | AID 1979 | growth inhibition, % (no concentration beside the values);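 active = growth inhibition above about 58% in most replicates, limit read from the data, passing the limit was not always enough; inconclusive = exactly half the replicates above a set limit; inactive = most replicates below a set limit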;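 note: all wells also contain fluconazole at 8 µg/ml as a sub-toxic cotreatment; 0% = median of DMSO wells and 100% = median of geldanamycin control wells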
PP1 inh confirm: human PP1 phosphatase inhibition, confirmation | purified PP1alpha, OMFP substrate fluorescence | inhibition, % at 6.7 µM | hit rate 52% among 1,900 | AID 2358 | shares compounds with PP1 counter;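 active = mean PP1 inhibition above a set limit taken from the earlier primary screen, cut at about 15% in these data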
PP5 counter: inhibits human PP5 phosphatase in PP1 counter-screen. inhibition, % at 6.7 µM. AID 2360. shares compounds with PP1 counter. hit rate 4% among 1,900. purified PP5c, OMFP fluorescence;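 active = mean PP5 inhibition over triplicate wells above about 9.5% taken from the earlier PP1 screen, limit read from the data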
* = called active by the depositor; ? = inconclusive; / = not tested or not shown. The list is not random: actives were taken first. Their share in the collection is about 5.4%.

SMILES	ALR H2O2 inh	CSC inhib	PP1 counter	PP5 primary	Calb FLC	PP1 inh confirm	PP5 counter
N=c1n(CCN2CCCCC2)c2ccccc2n1CC(=O)c1ccc(Cl)c(Cl)c1	-1.2	102.7*	27.4*	-0.7	8.1	-18.0	0.2
CCOC(=O)c1c(C)[nH]c2cc(Br)c(O)cc12	10.6	-3.0	-4.6	-0.6	30.5	/	/
Cc1cc(Cl)c(S(=O)(=O)N2CCN(c3ccc(F)cc3)CC2)cc1OCC(=O)NC1CCCCC1	-1.2	2.6	18.2*	6.5	2.0	2.4	-1.7
COc1cc(/C=C/C(=O)Nc2nc3ccc(S(=O)(=O)NC(C)C)cc3s2)cc(OC)c1OC	2.8	-5.5	25.0*	2.0	3.0	32.5*	-5.9
O=C(O)c1ccc(NC(=O)C2C3CCC(O3)C2C(=O)O)cc1 (stereo not drawn)	-13.2	1.8	75.3*	78.7*	5.8	30.6*	37.5*
Cc1ccc(CN2C(=O)C3CCCN3c3ccc(C#N)cc32)cc1 (stereo not drawn)	-9.3	-12.1	18.3*	3.9	11.9	13.2	-1.5
O=C(COc1ccc([N+](=O)[O-])cc1)Nc1nc(-c2ccccn2)cs1	/	54.9	41.0*	0.8	3.9	37.0*	-0.3
OCCCCNc1cccc2ccccc12	10.1	8.9	-5.5	2.9	-8.9	/	/
Cc1nc(NS(=O)(=O)c2ccccc2)sc1C(=O)NN	11.5	-14.0	0.8	2.4	23.8	/	/
Cc1ccccc1NC(=O)c1ccc2c(c1)C(=O)N(CC(C)C)C2=O	-2.3	-17.0	-2.6	-1.2	2.3	/	/
Clc1ccccc1-c1nc2ccccc2[nH]1	0.2	4.1	-5.1	-1.7	0.8	/	/
C=CCOc1ccc(/C=C2\SC(=S)N(NS(=O)(=O)c3ccc(C)cc3)C2=O)cc1	-5.6	40.8	24.8*	2.2	87.7*	17.3*	-1.1
Cc1ccc(CNC(=O)c2ccc(N3CCC4(CC3)CC(c3ccccc3)=NO4)c(NC(=O)c3ccco3)c2)cc1	4.9	-10.7	19.7*	3.3	15.8	15.5*	-1.6
O=C(N/N=C/c1ccc(-c2ccc(S(=O)(=O)Nc3ncccn3)cc2)o1)c1cc2ccccc2cc1O	0.8	-4.6	21.3*	3.1	21.6	15.6*	-0.7
COc1ccc(C(=O)OCC(=O)NC(C)CCc2ccccc2)cc1OC (stereo not drawn)	-3.4	-5.5	-1.9	-1.7	5.8	/	/
O=C(CSCc1nc2ccccc2[nH]1)Nc1ccc(Oc2ccccc2)cc1	-8.0	33.9	3.0	6.1	1.7	/	/
COC(=O)N/N=C/c1c[nH]c2ccccc12	41.8	-13.4	-1.3	0.8	-0.8	/	/
CCOC(=O)c1cnc(-n2cc(C)cn2)nc1NCc1ccc2c(c1)OCO2	1.4	-7.4	20.8*	1.9	2.0	65.5*	1.6
Cc1ccc(Nc2cc(C)nn2-c2nc(C)cc(=O)[nH]2)cc1	91.8*	92.7*	26.4*	3.4	79.9*	20.2*	1.2
C=C(C)C(=O)Nc1cccc(C2=NOC3(C2)C[C@@H](C(N)=O)N(C(=O)c2ccc(OC)cc2)C3)c1 (stereo partly drawn)	0.4	-3.9	18.2*	0.2	9.1	7.2	-1.2
Cc1cc(C2=NNC(=Nc3ccc(S(=O)(=O)N4CCOCC4)cc3)SC2)c(C)n1C	/	6.6	17.8*	0.0	-4.0	-0.5	-3.1
O=C(NC(n1ccc(=O)[nH]c1=O)C(Cl)(Cl)Cl)C12CC3CC(CC(C3)C1)C2 (stereo not drawn)	-4.8	-19.4	-1.9	2.3	-2.8	/	/
Oc1c(I)cc(Cl)c2cccnc12	/	84.4*	18.8*	2.3	/	11.6	5.2
O=C(CCC(=O)NC1CCCCC1)Nc1cccnc1	4.8	-5.4	-0.3	-2.9	-2.4	/	/
O=S(=O)(Cc1cc(NCc2ccccc2)nc(-c2ccccn2)n1)c1ccccc1	55.9	9.5	39.4*	1.3	-6.4	46.3*	-0.3
SMILES	ALR H2O2 inh	CSC inhib	PP1 counter	PP5 primary	Calb FLC	PP1 inh confirm	PP5 counter
CCOc1ccc(NC(=O)CSCC(=O)O)cc1	-11.4	-6.1	0.1	0.7	-2.0	/	/
CCc1ccc(N(C(=O)CNC(=O)c2cccs2)C(C(=O)NC(C)(C)C)c2cc(OC)c(OC)c(OC)c2)cc1 (stereo not drawn)	-11.9	-1.5	-4.3	-0.9	6.0	/	/
O=C(CSc1nc(O)cc(=O)[nH]1)N1c2ccccc2CCc2ccccc21	10.6	-14.5	28.3*	1.0	-6.1	-2.5	-4.3
CCOc1ccccc1OCC(=O)Nc1nc2ccccc2[nH]1	-10.4	4.4	-3.4	-2.9	21.7	/	/
O=c1[nH]n2c(=O)c3c([nH]c2c1N=Nc1cccc(Cl)c1)CCCC3	18.2	-7.0	36.5*	2.1	21.4	26.1*	-0.2
COc1ccc(Cc2nnc(NC(=O)Nc3ccc(F)cc3)s2)cc1	8.1	/	21.6*	-0.4	-3.3	11.4	-4.7
COc1ccc(-c2[nH]ncc2N=Nc2cc(C)cc(C)c2)cc1	1.0	7.5	2.7	1.3	15.1	/	/
CCCCCCCCC[n+]1cccc2c3ccccc3ccc21	-13.4	57.6	19.2*	-4.5	3.7	-10.7	-2.3
CC(=O)Oc1ccc(-c2ccc(C(=O)NCCc3ccc(S(N)(=O)=O)cc3)cc2)cc1	-1.9	29.1	24.0*	-2.2	-5.4	18.1*	-2.5
Cc1ccc2ccc(S(=O)(=O)NCc3ccco3)cc2c1	/	8.3	2.6	3.3	8.3	/	/
CCCCCCCCCCCCCCCC[n+]1cccc2ccccc21	3.7	104.1*	52.2*	7.2	/	37.5*	7.5
O=C(N/N=C/C(Br)=C\c1ccccc1)c1ccco1	-1.8	5.9	0.1	2.2	-0.9	/	/
CCn1cc(C(=O)NCc2ccco2)c(=O)c2cc(S(=O)(=O)N3CCc4ccccc4C3)ccc21	4.4	41.7	19.2*	2.8	11.9	17.6*	0.8
CCNc1nc(NCC)nc(N/N=C(\C)c2ccc(OC)cc2)n1	-5.7	-6.8	-4.4	2.4	-1.6	/	/
COc1cc(NC(=O)CSc2nc(C3CC3)nc3ccccc23)cc(OC)c1	-8.2	-10.9	19.3*	1.4	-5.3	18.1*	-3.5
COc1cccc(C(=O)Nc2ccc(NC(=O)c3cc4ccccc4o3)c(OC)c2)c1	-7.2	-5.8	-2.0	2.1	1.8	/	/
CCCNC(=O)COC(=O)/C=C/c1ccc(C)o1	?	-6.4	-0.3	0.3	?	/	/
NNc1ccc2c(C(F)(F)F)cc(C(F)(F)F)nc2n1	-3.4	10.6	-0.4	4.6	11.0	/	/
Cc1ccccc1-n1c(-c2ccoc2C)n[nH]c1=S	/	-8.4	-2.3	-1.2	?	/	/
O=C(NC(C(=O)N/N=C/c1c2ccccc2cc2ccccc12)c1n[nH]c(=O)c2ccccc12)c1ccccc1 (stereo not drawn)	-7.3	-4.6	18.3*	4.0	-2.1	16.6*	-1.9
Oc1c(CN2CCc3ccccc3C2)cc(Cl)c2cccnc12	-55.0	83.7*	31.2*	1.7	83.3*	39.9*	0.5
CC(=O)c1c(C)[nH]c(C(=O)CSc2nnc(C)s2)c1C	34.9	-10.7	-2.6	-0.3	0.7	/	/
Cc1ccc(C2(C)NC(=O)N(CC(=O)Nc3nc(-c4ccccn4)cs3)C2=O)cc1 (stereo not drawn)	-6.7	-11.0	25.6*	2.0	-6.5	42.9*	4.7
O=C(O)c1cc(-c2ccc(Cl)cc2)n(-c2ccc(F)cc2)n1	5.0	4.5	46.9*	0.3	10.0	37.2*	-2.5
